PubChem BioAssay
“And” between values parts separate entries of the source, which are not always exact repeats. Equal entries are not always repeated. A structure can be active in one record and inactive in another. The source made the active and inactive calls.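 How the source made its calls, unless noted: active means normalized viability below 100% at a tested concentration; inactive means the rest.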

Tests used:
[1] = stimulators of nuclear beta-catenin in C2C12, primary screen, imaging, WNT3A-conditioned medium, mouse C2C12, NPC library (AID 1117326; in the data active means nuclear beta-catenin stimulation mostly above about 4.2%, no sharp cut-off; inactive means mostly below about 10%); details: stronger effect = higher value
[2] = stimulators of insulin release from INS-1E, primary screen, cell-based, 5 mM glucose, NPC library (AID 1117329;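 active means compound raises insulin release from rat beta cells at 5 mM glucose, no numeric limit stated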); details: rat INS-1E insulin secretion, at 10 µM, stronger effect = higher value
[3] = growth inhibition of GSK3B-pretreated HCT116 cells – cell-based, CellTiter-Glo, 0.2 to 20 µM (AID 1117336;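 active means compounds lowering colon cancer cell viability after pretreatment blocking the GSK3B kinase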); details: HCT116 viability after GSK3B inhibitor, at 20 µM, stronger effect = higher value
[4] = inhibition of endothelial tube formation, primary screen, imaging, VEGF stimulated, CD31 staining, tube area, NPC library (AID 1117340;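 active means compound that reduces growth-factor-driven endothelial tube area in a mixed cell culture, no cutoff stated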); details: VEGF-stimulated ADSC/ECFC co-culture, at 10 µM, stronger effect = higher value
[5] = glucagon-like peptide 1 release enhancers, primary assay, NCI-H716 cell line, NPC library (AID 1117341;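 active means compound raises GLP1 secretion from the human gut endocrine cells, with no numeric limit stated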); details: NCI-H716 cells, at 10 µM, stronger effect = higher value
[6] = HCT116 colon cancer cell growth inhibition, primary screen, CellTiter-Glo luminescence, NPC library (AID 1117342;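 active means compounds that lower survival of HCT116 colon cancer cells in the luminescence readout, no numeric limit stated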); details: at 20 µM (top of the series)
[7] = CellTiter-Glo luminescent readout of SW480 viability loss, NPC library primary (AID 1117343;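 active means compounds that lower viability of the colon cancer cells in the luminescence readout, with no numeric limit stated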); details: CellTiter-Glo luminescence; at 20 µM (top of the series)
[8] = decreased DLD-1 cellular survival, CellTiter-Glo luminescent readout, NPC compound collection, primary HTS (AID 1117346;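 active means compounds that lower survival of DLD-1 colon cancer cells in the luminescence readout, no cutoff given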); details: DLD-1 viability, CellTiter-Glo luminescence; at 20 µM (top of the series)
[9] = target: 6-phosphogluconate dehydrogenase, decarboxylating (Homo sapiens) (UniProt P52209); assay: 6PGD enzyme inhibitors, primary screen, biochemical, human, recombinant enzyme, NADPH absorbance (AID 1159550;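 active means at least 20% inhibition of 6-phosphogluconate dehydrogenase activity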); details: recombinant 6PGD, NADPH absorbance 341 nm; at 10 µM; stronger effect = higher value
[10] = modulation of C. elegans fzo-1 (AID 1259413; call rule not given here;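 further: fzo-1 mutant C. elegans worms in liquid wells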); details: C. elegans fzo-1 modulator screen, mean read-out; stronger effect = higher value
[11] = differential killing of epithelial or mesenchymal cells, primary screen, imaging, PC-3E GFP, TEM4-18 mCherry, co-culture (AID 1345086;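 active means compounds killing one labelled cell type while sparing the other, by normalised counts and ratio limits, not self-fluorescent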;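 on all read-outs here: cells exposed to compound for 72 h before imaging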;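 on red/green cell ratio (normalised): normalised mesenchymal count divided by normalised epithelial count so high means epithelial killing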); details: imaging cell counts, at 1 µM; for red/green cell ratio (normalised): actives lie on both sides, counts scaled to control wells, 1 = unselective
[12] = survival rescue of mitochondrial mutant cells in low glucose, primary screen, MELAS cybrids, Rieske KO mouse fibroblasts, CellTiter-Glo (AID 1508586;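 active means mean z-score across replicates of 1.96 or higher in either the MELAS or the Rieske mutant cell line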;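 further: z relative to plate mean and SD of compound and empty wells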)
[13] = target: NAD(+) hydrolase SARM1 (Homo sapiens) (UniProt Q6SZW1); assay: SARM1 TIR NADase inhibitors, cell lysate, NAD-Glo luminescence (AID 1508614;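 active means compound whose remaining NAD level is above about 45 nM, limit read from the data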); details: SAM-TIR HEK293T lysate NADase, at 1 µM, stronger effect = higher value
[14] = target: Mitogen-activated protein kinase 7 (Homo sapiens) (UniProt Q13164); assay: ERK5 transactivation activators in reporter cells, primary screen, cell-based, HTS (AID 1508626;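 active means luciferase signal above three times the same-plate solvent-only control wells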;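 further: luciferase driven by Gal4-ERK5 fusion binding five Gal4 sites before minimal TATA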); details: HeLa Gal4-ERK5 transactivation, 18 h, at 5 µM, stronger effect = higher value
[15] = test system: F380Y; assay: modulators of BK channel variants, profiling panel, selectivity assay, cell-based, U2OS BacMam, thallium flux, beta subunits (AID 1259406;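 active means thallium flux through the channel raised or lowered by more than 3 SD from vehicle-only wells, actives on both sides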;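 further: initial slope of Thallos dye fluorescence rise after thallium is added; log ratio against the mean of 0.3% DMSO vehicle wells on the same plate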); details: at 30 µM
[16] = test system: F380Y/beta1; assay: as above; details: at 30 µM
[17] = test system: F380Y/beta2Delta; assay: as above; details: at 30 µM
[18] = ovarian cancer cell viability with rucaparib, profiling panel, oncology-focused library, rucaparib conditional (AID 1508598); details: patient-derived ovarian cancer cells, CellTiter-Glo viability, 144 h, stronger effect = lower value
[19] = ICB984 medulloblastoma cell growth inhibition, synergistic combos for chromothripsis tumors, cisplatin or BGB combos (AID 1671451; call rule not given here;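 further: cells exposed for 96 hours before readout; 0% = vehicle DMSO and 100% = killing by high DMSO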); details: ICB984 medulloblastoma cells, drug combinations, stronger effect = higher value
[20] = measured here: epithelial PC-3E GFP cell survival
[21] = measured here: mesenchymal TEM4-18 mCherry cell survival

Chain of 6-phosphogluconate dehydrogenase, decarboxylating (Homo sapiens) (P52209 whole entry, looked up): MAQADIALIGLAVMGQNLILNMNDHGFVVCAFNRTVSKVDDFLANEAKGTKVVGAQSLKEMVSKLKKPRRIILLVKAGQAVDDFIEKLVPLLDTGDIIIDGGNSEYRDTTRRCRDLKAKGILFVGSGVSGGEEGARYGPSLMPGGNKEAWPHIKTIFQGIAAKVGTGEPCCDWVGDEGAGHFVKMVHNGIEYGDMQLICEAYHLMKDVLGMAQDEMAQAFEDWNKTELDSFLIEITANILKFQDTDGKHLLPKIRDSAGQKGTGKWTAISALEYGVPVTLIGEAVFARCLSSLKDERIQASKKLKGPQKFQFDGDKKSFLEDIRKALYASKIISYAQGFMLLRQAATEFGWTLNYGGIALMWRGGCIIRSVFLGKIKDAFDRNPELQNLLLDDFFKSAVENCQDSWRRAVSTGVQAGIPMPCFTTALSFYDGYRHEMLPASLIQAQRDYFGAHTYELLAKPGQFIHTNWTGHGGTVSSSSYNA
Chain of NAD(+) hydrolase SARM1 (Homo sapiens) (Q6SZW1 whole entry, looked up, the tested form may be a part): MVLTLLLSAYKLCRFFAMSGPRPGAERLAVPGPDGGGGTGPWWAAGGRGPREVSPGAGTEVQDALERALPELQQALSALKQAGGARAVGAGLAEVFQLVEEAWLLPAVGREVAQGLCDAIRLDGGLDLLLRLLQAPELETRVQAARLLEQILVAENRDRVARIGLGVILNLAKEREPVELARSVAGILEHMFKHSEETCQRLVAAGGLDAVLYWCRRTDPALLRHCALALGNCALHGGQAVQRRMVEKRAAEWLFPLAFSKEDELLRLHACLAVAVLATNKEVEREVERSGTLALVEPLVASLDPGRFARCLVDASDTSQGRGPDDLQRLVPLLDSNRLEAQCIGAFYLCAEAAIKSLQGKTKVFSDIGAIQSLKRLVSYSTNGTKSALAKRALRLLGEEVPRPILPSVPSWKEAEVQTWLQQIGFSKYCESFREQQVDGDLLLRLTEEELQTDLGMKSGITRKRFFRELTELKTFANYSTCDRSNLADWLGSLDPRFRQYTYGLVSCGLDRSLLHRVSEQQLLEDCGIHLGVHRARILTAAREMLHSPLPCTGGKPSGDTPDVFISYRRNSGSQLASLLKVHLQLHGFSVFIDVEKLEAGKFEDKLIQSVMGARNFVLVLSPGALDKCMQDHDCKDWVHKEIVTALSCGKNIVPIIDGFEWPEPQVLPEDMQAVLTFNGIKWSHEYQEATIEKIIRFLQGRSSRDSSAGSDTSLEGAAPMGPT
Chain of Mitogen-activated protein kinase 7 (Homo sapiens) (Q13164 whole entry, looked up, the tested form may be a part): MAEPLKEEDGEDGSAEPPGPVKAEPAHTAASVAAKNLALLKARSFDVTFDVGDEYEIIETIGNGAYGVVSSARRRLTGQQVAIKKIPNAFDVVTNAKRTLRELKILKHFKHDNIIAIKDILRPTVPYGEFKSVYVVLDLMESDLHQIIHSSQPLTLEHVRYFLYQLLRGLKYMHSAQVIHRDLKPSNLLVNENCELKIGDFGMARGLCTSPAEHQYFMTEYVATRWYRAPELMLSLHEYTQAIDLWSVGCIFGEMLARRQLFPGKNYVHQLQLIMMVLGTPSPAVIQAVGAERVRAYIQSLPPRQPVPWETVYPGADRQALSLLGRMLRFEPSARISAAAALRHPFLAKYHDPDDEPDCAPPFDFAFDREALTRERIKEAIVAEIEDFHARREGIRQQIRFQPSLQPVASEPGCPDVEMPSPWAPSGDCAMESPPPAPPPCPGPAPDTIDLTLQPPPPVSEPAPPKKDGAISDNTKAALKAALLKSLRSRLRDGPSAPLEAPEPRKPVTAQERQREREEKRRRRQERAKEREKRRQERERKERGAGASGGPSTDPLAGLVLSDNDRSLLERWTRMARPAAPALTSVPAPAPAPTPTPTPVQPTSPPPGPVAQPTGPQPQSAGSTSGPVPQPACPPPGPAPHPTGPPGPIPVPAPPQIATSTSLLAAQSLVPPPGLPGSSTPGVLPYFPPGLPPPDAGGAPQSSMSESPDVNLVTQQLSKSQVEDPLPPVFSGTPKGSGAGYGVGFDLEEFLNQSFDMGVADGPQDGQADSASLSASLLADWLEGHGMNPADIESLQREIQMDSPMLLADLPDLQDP

NS(=O)(=O)c1cc2c(cc1Cl)NCNS2(=O)=O
1.24: normalised cell number [11, 20]
0.8%: nuclear beta-catenin stimulation ([1]; stimulation, at 2 µM)
inactive: nuclear beta-catenin stimulation ([1]; at 10 µM) 0.4% | insulin secretion stimulation [2] -1.9% | viability decrease [3] -1.55% | tube area decrease [4] -9% | GLP1 secretion stimulation [5] -0.3% | inhibition of viability [6] 0.1% | viability decrease (inhibition) [7] 5.4% | viability decrease (inhibition) [8] -1% | inhibition [9] -1.9% | mean signal [10] 233 | red/green cell ratio (normalised) [11] 0.89 | z-score ([12]; MELAS cybrid survival, CellTiter-Glo 48 h, stronger effect = higher value) -0.267 and -0.584 | remaining NAD [13] 10 nM | luciferase signal [14] 96 AU | log fold change Tl+ flux [15] -0.0347 | log fold change Tl+ flux [16] -0.00418 | log fold change Tl+ flux [17] -0.0515
0.408 and -0.255: z-score ([12]; Rieske KO mouse fibroblast survival, CellTiter-Glo 72 h)
1.11: normalised cell number [11, 21]

O=C1c2c(O)ccc(O)c2C(=O)c2c(NCCNCCO)ccc(NCCNCCO)c21
100% (inactive) and 94.2% (active): viability ([18]; at 0.000305 µM, OCI-P5x cells, without rucaparib)
17.1%: inhibition ([19]; BGB IC20 combo, at 0.005 µM)
14.4%: nuclear beta-catenin stimulation ([1]; stimulation, at 2 µM)
14.7%: inhibition ([19]; BGB IC40 combo, at 0.005 µM)
-40.5%: inhibition ([19]; cisplatin combo, at 0.5 µM)
104% (inactive) and 93.6% (active): viability ([18]; at 0.00488 µM, OCI-C5x cells, with rucaparib 10 µM, 100% = cells with rucaparib alone)
107% (inactive) and 84.4% (active): viability ([18]; at 0.00488 µM, OCI-P5x cells, without rucaparib)
109% (inactive) and 96.8% (active): viability ([18]; at 0.00122 µM, OCI-P5x cells, without rucaparib)
inactive: insulin secretion stimulation [2] 3.9% | GLP1 secretion stimulation [5] -17.3% | inhibition [9] 13% | mean signal [10] 214 | red/green cell ratio (normalised) [11] 0.57 | viability ([18]; at 0.000305 µM, OCI-C5x cells, with rucaparib 10 µM, 100% = cells with rucaparib alone) 111% and 109% | viability ([18]; at 0.000305 µM, OCI-C5x cells, without rucaparib) 114% and 118% | viability ([18]; at 0.00122 µM, OCI-C5x cells, with rucaparib 10 µM, 100% = cells with rucaparib alone) 114% and 109% | viability ([18]; at 0.00122 µM, OCI-C5x cells, without rucaparib) 117% and 115% | viability ([18]; at 0.00488 µM, OCI-C5x cells, without rucaparib) 113% and 104% | remaining NAD [13] 10 nM | luciferase signal [14] 20 AU | inhibition ([19]; at 0.5 µM) -30% | log fold change Tl+ flux [15] -0.0248 | log fold change Tl+ flux [16] -0.0573 | log fold change Tl+ flux [17] 0.00615
-32.5%: inhibition ([19]; cisplatin combo, at 5 µM)
101%: inhibition ([19]; BGB IC40 combo, at 0.05 µM) | inhibition ([19]; cisplatin combo, at 0.05 µM)
active: nuclear beta-catenin stimulation ([1]; at 10 µM) 79.6% | viability decrease [3] 102% | tube area decrease [4] 109% | inhibition of viability [6] 101% | viability decrease (inhibition) [7] 102% | viability decrease (inhibition) [8] 96.1% | viability ([18]; at 0.000305 µM, OCI-P5x cells, with rucaparib 20 µM, 100% = cells with rucaparib alone) 85.2% and 88.1% | viability ([18]; at 0.00122 µM, OCI-P5x cells, with rucaparib 20 µM, 100% = cells with rucaparib alone) 98.9% and 93.9% | viability ([18]; at 0.00488 µM, OCI-P5x cells, with rucaparib 20 µM, 100% = cells with rucaparib alone) 97.7% and 84.3% | viability ([18]; at 0.0195 µM, OCI-C5x cells, with rucaparib 10 µM, 100% = cells with rucaparib alone) 83.6% and 77% | viability ([18]; at 0.0195 µM, OCI-C5x cells, without rucaparib) 87.9% and 74.9% | viability ([18]; at 0.0195 µM, OCI-P5x cells, with rucaparib 20 µM, 100% = cells with rucaparib alone) 86.2% and 68.2% | viability ([18]; at 0.0195 µM, OCI-P5x cells, without rucaparib) 74.8% and 44.3% | viability ([18]; at 0.0781 µM, OCI-C5x cells, with rucaparib 10 µM, 100% = cells with rucaparib alone) 89.4% and 82.8% | viability ([18]; at 0.0781 µM, OCI-C5x cells, without rucaparib) 78.8% and 86.1% | viability ([18]; at 0.0781 µM, OCI-P5x cells, with rucaparib 20 µM, 100% = cells with rucaparib alone) 52.6% and 49.6% | viability ([18]; at 0.0781 µM, OCI-P5x cells, without rucaparib) 27.2% and 21.5% | viability ([18]; at 0.313 µM, OCI-C5x cells, with rucaparib 10 µM, 100% = cells with rucaparib alone) 76.1% and 60.1% | viability ([18]; at 0.313 µM, OCI-C5x cells, without rucaparib) 57% and 56.6% | viability ([18]; at 0.313 µM, OCI-P5x cells, with rucaparib 20 µM, 100% = cells with rucaparib alone) 25.3% and 26% | viability ([18]; at 0.313 µM, OCI-P5x cells, without rucaparib) 12.4% and 12.3% | viability ([18]; at 1.25 µM, OCI-C5x cells, with rucaparib 10 µM, 100% = cells with rucaparib alone) 13.3% and 11.4% | viability ([18]; at 1.25 µM, OCI-C5x cells, without rucaparib) 15% and 15.4% | viability ([18]; at 1.25 µM, OCI-P5x cells, with rucaparib 20 µM, 100% = cells with rucaparib alone) 7.5% and 9.35% | viability ([18]; at 1.25 µM, OCI-P5x cells, without rucaparib) 6.58% and 5.99% | viability ([18]; at 5 µM, OCI-C5x cells, with rucaparib 10 µM, 100% = cells with rucaparib alone) 3.19% and 2.94% | viability ([18]; at 5 µM, OCI-C5x cells, without rucaparib) 2.31% and 2.92% | viability ([18]; at 5 µM, OCI-P5x cells, with rucaparib 20 µM, 100% = cells with rucaparib alone) 6.35% and 8.96% | viability ([18]; at 5 µM, OCI-P5x cells, without rucaparib) 6.78% and 6.39%
0.12: normalised cell number [11, 21]
-34.5%: inhibition ([19]; measured here: 5 uM single agent, at 5 µM)
0.2: normalised cell number [11, 20]
